Results filed as inconclusive are left out. Entries that show only a call come without a potency. A number with no mark means an inactive call. Active and inactive are the calls of the source. Calls come from the whole dose curve; as a rule, active = well fitted curve in the direction sought with a large enough effect; inconclusive = small, poorly fitted or top-dose-only effect, or another doubt; inactive = no such curve, though single readings can be large; an effect the other way counts as inactive or inconclusive.
target: Rap guanine nucleotide exchange factor 3 (Homo sapiens) (UniProt O95398); assay: Counterscreen qHTS for antagonist of cAMP-regulated guanine nucleotide exchange factor 3 (EPAC1) (AID 1645888); conditions: Rap1B-BODIPY-GDP nucleotide exchange, fluorescence; series mostly up to 154 µM;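 note: fluorescence loss as bound BODIPY-GDP is released from Rap1B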
Sequence (O95398 whole entry, looked up): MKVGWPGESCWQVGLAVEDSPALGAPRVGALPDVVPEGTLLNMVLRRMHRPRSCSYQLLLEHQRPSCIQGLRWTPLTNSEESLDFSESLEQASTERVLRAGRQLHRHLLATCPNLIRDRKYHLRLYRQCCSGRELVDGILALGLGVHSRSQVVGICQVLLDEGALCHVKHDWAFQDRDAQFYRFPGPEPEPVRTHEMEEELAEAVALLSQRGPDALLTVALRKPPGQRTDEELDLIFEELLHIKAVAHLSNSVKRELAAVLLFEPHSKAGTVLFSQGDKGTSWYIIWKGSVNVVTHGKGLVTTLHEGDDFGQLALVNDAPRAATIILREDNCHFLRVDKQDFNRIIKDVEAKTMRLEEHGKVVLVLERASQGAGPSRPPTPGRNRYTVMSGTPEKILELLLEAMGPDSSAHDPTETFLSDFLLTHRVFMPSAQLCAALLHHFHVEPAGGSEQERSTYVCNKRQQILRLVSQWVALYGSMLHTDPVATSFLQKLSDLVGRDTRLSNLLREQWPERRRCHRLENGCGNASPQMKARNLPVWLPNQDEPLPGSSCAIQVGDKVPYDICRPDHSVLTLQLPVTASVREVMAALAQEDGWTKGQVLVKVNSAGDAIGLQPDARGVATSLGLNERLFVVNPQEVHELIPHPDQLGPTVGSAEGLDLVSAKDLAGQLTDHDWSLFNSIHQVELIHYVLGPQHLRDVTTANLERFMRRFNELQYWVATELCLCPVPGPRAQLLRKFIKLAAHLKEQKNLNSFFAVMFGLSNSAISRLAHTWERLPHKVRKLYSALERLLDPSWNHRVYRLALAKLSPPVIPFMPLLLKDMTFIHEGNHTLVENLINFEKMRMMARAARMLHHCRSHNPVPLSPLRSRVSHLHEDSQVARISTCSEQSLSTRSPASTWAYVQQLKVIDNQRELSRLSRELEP
Outline: (§1)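 Measured: fluorescence of BODIPY-GDP bound to Rap1B, which falls as exchange proceeds. Conditions include 50 uM competing GDP, 5 and 30 min reads, and a later cAMP challenge for antagonist detection.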

| Compound | Potency | activity change, negative = inhibition |
| --- | --- | --- |
| Cn1c(SCC(=O)Nc2cccc(C(=O)O)c2)nnc1-c1cc2cc(Br)ccc2o1 | inactive |  |
| O=C(OCCN1C(=O)c2cccc3c(N4CCOCC4)ccc(c23)C1=O)c1ccccc1Cl |  | 1.86% [at 30.8 µM] |
| O=C(/C=C/c1ccc(N2CCOCC2)cc1)c1ccccc1 | inactive |  |
| COc1ccc(OC)c(C2=CC(=O)C[C@H](c3ccc4c(c3)OCO4)C2)c1 |  | -6.17% [at 30.8 µM] |
| COc1ccc(C(=O)c2ccc(Br)cc2)c(OC)c1OC | inactive |  |
| CCOc1cc(/C=C2\SC(=Nc3ccc(CC)cc3)NC2=O)ccc1OCC(=O)O | inactive |  |
| O=C(O)COc1ccccc1/C=N/Nc1ccc(S(=O)(=O)Nc2ccc(Cl)cc2)cc1[N+](=O)[O-] |  | -8.36% [at 30.8 µM] |
| COc1cc(/C=C2\CCn3c2nc2cc(C(=O)O)ccc2c3=O)ccc1OC(F)F | inactive |  |
| O=C(O)CC/C(=C\c1ccc(N2CCCC2)c([N+](=O)[O-])c1)c1nc2ccccc2s1 | inactive |  |
| Oc1ccccc1N=Cc1c(O)ccc2ccccc12 |  | -12% [at 30.8 µM] |
| O=C(O)CCN1C(=O)/C(=C\c2cccc(OCC(=O)Nc3ccc(Cl)cc3)c2)SC1=S | inactive |  |
| Cc1c(CCC(=O)O)c(=O)oc2cc(OCc3ccccc3Br)ccc12 | inactive |  |
| COc1ccc(C2Nc3ccccc3-c3cc(C)nn32)c(OC)c1 (configuration not stated) | inactive |  |
| COc1ccc(S(=O)(=O)Nc2ccc(F)cc2)c(C)c1C | inactive |  |
| COc1ccc(CCn2c(O)cc3nn(-c4nc5ccccc5s4)c(=O)c-3c2C)cc1 | inactive |  |
| COc1ccc(CN(Cc2ccco2)C(=O)c2ccccc2F)cc1 | inactive |  |
| CC1=CC(=C(C#N)c2nc3ccccc3s2)C=C(C)N1Cc1ccco1 | inactive |  |
| CCc1ccc(N=C2NC(=O)/C(=C/c3ccc(OCC(=O)O)c(OC)c3)S2)cc1 | inactive |  |
| Cc1ccc(NS(=O)(=O)c2cccc3cccnc23)c(Cl)c1 | inactive |  |
| O=[N+]([O-])c1ccc(NS(=O)(=O)c2ccccc2)c(Cl)c1 | inactive |  |

| Compound | Potency | activity change, negative = inhibition |
| --- | --- | --- |
| N#C/C(=C\c1ccc(Sc2ccccc2)o1)c1nc2ccccc2[nH]1 | inactive |  |
| S=c1[nH]nc(-c2cc(-c3ccccc3)n[nH]2)n1/N=C/c1ccc(Cl)c(Cl)c1 |  | -11.9% [at 30.8 µM] |
| COc1ccc2cc(-c3nc(Cl)c4c5c(sc4n3)CCCC5)c(=O)oc2c1 | inactive |  |
| O=C(O)CC/C(=C\c1cccc(NC(=O)c2ccccc2Cl)c1)c1nc2ccccc2s1 | inactive |  |
| Cc1nc(C)c(-c2csc(Nc3ccc(C(=O)O)c(O)c3)n2)s1 | inactive |  |
| COC(/C(=N/O)c1ccc(Cl)cc1)c1ccccc1 (configuration not stated) |  | -2% [at 30.8 µM] |
| COc1cc2ccccc2cc1C(=O)NC(=S)Nc1cccc(C(=O)O)c1 |  | -9.48% [at 30.8 µM] |
| CCOc1ccc(/C=C2\SC(=S)N(NS(=O)(=O)c3ccccc3)C2=O)cc1OC | inactive |  |
| Cc1cc(Br)cn2c(Cc3ccsc3)c(-c3ccco3)nc12 |  | 4.94% [at 30.8 µM] |
| Cc1ccc(N2C(=O)c3cccc4c(N)ccc(c34)C2=O)c2cccnc12 | inactive |  |
| CNc1ccc(/C=C(\CCC(=O)O)c2nc3ccccc3s2)cc1[N+](=O)[O-] |  | -16.8% [at 30.8 µM] |
| NC(N)=N/N=C/c1ccc(OCc2ccc(Cl)cc2Cl)cc1 |  | 10.5% [at 30.8 µM] |
| CCc1ccc(N=C2NC(=O)/C(=C/c3ccc(OCC(=O)O)cc3)S2)cc1 |  | -19.4% [at 30.8 µM] |
| Cc1cc(=O)n(Cc2ccccc2)c2c1c(C)nn2C | inactive |  |
| CCOC(=O)c1c(CSc2ccccc2)n(C)c2cc(Br)c(OCC(O)CNC(CO)(CO)CO)cc12 (configuration not stated) | inactive |  |
| COc1ccc(C(=O)NCCn2cc(SCC(=O)NCCc3ccc(OC)c(OC)c3)c3ccccc32)cc1 | inactive |  |
| O=C(Nc1cc(S(=O)(=O)N2CCCCC2)ccc1O)c1ccccc1NS(=O)(=O)c1ccc(F)c(F)c1 |  | -23% [at 30.8 µM] |
| Oc1ccc(NCc2cccc(OCc3ccc(F)cc3)c2)cc1 |  | -11.4% [at 30.8 µM] |
| O=c1oc2c3c(ccc2c2ccccc12)OCN(Cc1cccc(Cl)c1)C3 | inactive |  |

target: Rap guanine nucleotide exchange factor 3 (Homo sapiens) (UniProt O95398); assay: Counterscreen qHTS for agonist of cAMP-regulated guanine nucleotide exchange factor 3 (EPAC1) (AID 1645889); conditions: EPAC1 Rap1B-BODIPY-GDP exchange, fluorescence; series mostly up to 154 µM; note: nearly all actives have a fitted effect of over 40% in size; note: potency is the fitted concentration of half-maximal effect
Outline: as §1

| Compound | Potency | activation |
| --- | --- | --- |
| Cn1c(SCC(=O)Nc2cccc(C(=O)O)c2)nnc1-c1cc2cc(Br)ccc2o1 | inactive |  |
| O=C(OCCN1C(=O)c2cccc3c(N4CCOCC4)ccc(c23)C1=O)c1ccccc1Cl | 11.2 µM (active) |  |
| O=C(/C=C/c1ccc(N2CCOCC2)cc1)c1ccccc1 | inactive |  |
| COc1ccc(C(=O)c2ccc(Br)cc2)c(OC)c1OC | inactive |  |
| CCOc1cc(/C=C2\SC(=Nc3ccc(CC)cc3)NC2=O)ccc1OCC(=O)O | inactive |  |
| O=C(O)COc1ccccc1/C=N/Nc1ccc(S(=O)(=O)Nc2ccc(Cl)cc2)cc1[N+](=O)[O-] |  | 17.2% [at 30.8 µM] |
| COc1cc(/C=C2\CCn3c2nc2cc(C(=O)O)ccc2c3=O)ccc1OC(F)F | inactive |  |
| O=C(O)CC/C(=C\c1ccc(N2CCCC2)c([N+](=O)[O-])c1)c1nc2ccccc2s1 | inactive |  |
| Cc1c(CCC(=O)O)c(=O)oc2cc(OCc3ccccc3Br)ccc12 | inactive |  |
| COc1ccc(CCn2c(O)cc3nn(-c4nc5ccccc5s4)c(=O)c-3c2C)cc1 | inactive |  |
| Cc1ccc(NS(=O)(=O)c2cccc3cccnc23)c(Cl)c1 | inactive |  |
| O=[N+]([O-])c1ccc(NS(=O)(=O)c2ccccc2)c(Cl)c1 | inactive |  |
| S=c1[nH]nc(-c2cc(-c3ccccc3)n[nH]2)n1/N=C/c1ccc(Cl)c(Cl)c1 |  | 18.4% [at 30.8 µM] |
| O=C(O)CC/C(=C\c1cccc(NC(=O)c2ccccc2Cl)c1)c1nc2ccccc2s1 | inactive |  |
| COc1cc2ccccc2cc1C(=O)NC(=S)Nc1cccc(C(=O)O)c1 |  | 7.44% [at 30.8 µM] |
| CCOc1ccc(/C=C2\SC(=S)N(NS(=O)(=O)c3ccccc3)C2=O)cc1OC | inactive |  |
| Cc1cc(Br)cn2c(Cc3ccsc3)c(-c3ccco3)nc12 |  | 27.6% [at 30.8 µM] |
| Cc1ccc(N2C(=O)c3cccc4c(N)ccc(c34)C2=O)c2cccnc12 | 10 µM (active) |  |
| NC(N)=N/N=C/c1ccc(OCc2ccc(Cl)cc2Cl)cc1 |  | 27.4% [at 30.8 µM] |
| CCc1ccc(N=C2NC(=O)/C(=C/c3ccc(OCC(=O)O)cc3)S2)cc1 |  | 14.2% [at 30.8 µM] |
| CCOC(=O)c1c(CSc2ccccc2)n(C)c2cc(Br)c(OCC(O)CNC(CO)(CO)CO)cc12 (configuration not stated) | inactive |  |
| COc1ccc(C(=O)NCCn2cc(SCC(=O)NCCc3ccc(OC)c(OC)c3)c3ccccc32)cc1 | inactive |  |
| O=c1oc2c3c(ccc2c2ccccc12)OCN(Cc1cccc(Cl)c1)C3 | inactive |  |

From PubChem BioAssay (NCATS)
